# AHR activator – activators of human aryl hydrocarbon receptor | P35869 | AHR-responsive luciferase reporter cells, luminescence | activation, % at 5 µM | actives 2.5% (n = 320,000) | AID 2796; in the data active = activation above about 47%;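 also: 0% = vehicle wells and 100% = reference agonist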
# Target sequence (P35869 whole entry, looked up): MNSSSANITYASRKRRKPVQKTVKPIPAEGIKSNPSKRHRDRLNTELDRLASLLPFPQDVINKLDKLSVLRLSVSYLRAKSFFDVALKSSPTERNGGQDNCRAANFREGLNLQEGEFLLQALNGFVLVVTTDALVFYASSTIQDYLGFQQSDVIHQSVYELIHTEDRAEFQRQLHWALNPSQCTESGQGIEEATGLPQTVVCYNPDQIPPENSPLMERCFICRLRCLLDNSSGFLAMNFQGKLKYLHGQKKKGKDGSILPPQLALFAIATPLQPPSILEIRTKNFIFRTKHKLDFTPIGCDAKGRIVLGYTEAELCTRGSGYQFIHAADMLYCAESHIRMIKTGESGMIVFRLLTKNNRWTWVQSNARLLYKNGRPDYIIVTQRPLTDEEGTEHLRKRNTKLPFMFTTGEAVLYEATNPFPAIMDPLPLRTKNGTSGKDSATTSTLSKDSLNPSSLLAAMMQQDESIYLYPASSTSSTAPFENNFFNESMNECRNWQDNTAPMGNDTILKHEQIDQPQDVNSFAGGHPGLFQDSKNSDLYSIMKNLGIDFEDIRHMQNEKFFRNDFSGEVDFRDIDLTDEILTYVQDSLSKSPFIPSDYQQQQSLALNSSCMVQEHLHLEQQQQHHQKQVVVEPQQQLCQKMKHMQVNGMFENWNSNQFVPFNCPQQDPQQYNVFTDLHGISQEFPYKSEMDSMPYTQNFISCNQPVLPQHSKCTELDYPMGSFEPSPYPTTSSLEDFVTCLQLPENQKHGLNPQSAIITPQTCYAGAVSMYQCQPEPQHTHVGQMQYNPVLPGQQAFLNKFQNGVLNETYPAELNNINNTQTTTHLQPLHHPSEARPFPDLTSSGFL
# DAX1 inh – NR0B1 (DAX1) inhibition; P51843; HEK293 Gal4-DAX1 luciferase reporter, luminescence; inhibition, % at 6.75 µM; actives 0.99% (n = 340,000); AID 504766;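 active = inhibition above the mean over all tested compounds plus 3 SD, cut at about 4.2% in these data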;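 also: 0% = DAX1-transfected cells with DMSO and 100% = empty-vector control cells with DMSO; inhibition shows as a rise in luminescence from relieved DAX1 repression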
# HSP90 inh – HSP90 refolding inhibition in rabbit reticulocyte lysate; luciferase refolding luminescence, 3 h; inhibition, % at 5.6 µM; actives 0.91% (n = 290,000); AID 1789;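 active = inhibition above the screen-wide mean plus 3 SD, computed separately per campaign, cut at about 16% in these data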;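 also: 0% = DMSO wells and 100% = 60 µM geldanamycin wells; inhibitors lower the luminescence because luciferase stays unfolded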
# HSF1 inhib – HSF1 inhibition; NIH3T3-HGL HSE-luciferase, MG132-induced, luminescence 8 h; active compounds read low; activity change, negative = inhibition, % at 7.5 µM (by protocol); actives 0.77% (n = 300,000);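 active = more than half of replicate wells show activity change below -50%, luminescence cut by over half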;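 also: luciferase reports HSF-1 transcriptional activity via heat shock element; 0% = median of DMSO wells and -100% = zero luminescence signal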
# HSF1 activator – increases HSF-1 driven luciferase reporter signal | NIH3T3-HGL HSF-1 luciferase reporter, MG132, 8 h; 100% = twice DMSO control signal | activation, % at 9 µM | actives 1.7% (n = 300,000) | AID 504408;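 active = mean replicate activation of at least 50% with a set share of replicates each reaching 50%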;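 also: 0% = median of the neutral control wells and 100% = twice that signal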
# GAA850 FXN act – activators of GAA850 frataxin (FXN) promoter; HEK293 lucGAA850 FXN promoter luciferase reporter, 24 h; percent of 10 µM SAHA response; activation, % at 6 µM; actives 0.56% (n = 360,000);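 active = activation above the average of all compounds screened plus 3 SD, cutoff fixed separately per campaign, cut at about 7.5% in these data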;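 also: 0% = DMSO wells and 100% = 10 µM SAHA wells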
# An asterisk follows results filed as active; . = no result given; ! = not confirmed by another sample. An excerpt weighted towards active compounds, which were near 5.9% of everything screened.
SMILES,AHR activator,DAX1 inh,HSP90 inh,HSF1 inhib,HSF1 activator,GAA850 FXN act
O=C(N/N=C/c1ccncc1)c1cccs1,13.0,3.1,-5.5,-0.3,28.6,4.6
COc1ccc(Br)cc1C(=O)Nc1ccc(Cc2ccncc2)cc1,58.8*,-0.2,-1.1,-27.7,-33.7,-3.0
CC(=O)c1c(N2CCN(c3ccccc3)CC2)nc(=S)n(-c2ccccc2)c1C,8.9,0.1,-1.2,0.4,3.7,0.8
C=CCOC(=O)C1=C(C)NC(SCC(=O)NC(=O)OCC)=C(C#N)C1c1cccnc1 (stereo unspecified),8.2,5.3*!,4.8,-1.8,-1.8,-0.3
CCCn1cccc(C(=O)Nc2ccc(OC)cc2)c1=O,75.4*,-0.7,-3.3,9.6,18.3,3.1
O=C1C=C(c2cccc(CO)c2)C[C@@H](c2ccc3c(c2)OCO3)C1,73.4*,-0.9,.,.,.,2.2
CN1CCN(c2ccccc2NS(=O)(=O)c2ccc3c(c2)CCN3C(=O)C2CCC2)CC1,5.2,.,-1.0,-6.4,-2.0,.
COc1ccc(-c2noc(-c3ccccc3F)n2)cc1,48.0*,1.3,-0.1,7.9,32.4,4.3
N#C/C(=C\c1cccc(O)c1)C(=O)N1CCCCC1,1.2,1.8,-1.8,0.4,9.4,2.1
Cc1ccc(S(=O)(=O)N2CCN(C(=O)C3CCCC3)CC2)cc1C,1.6,-0.4,-0.3,-2.4,34.6,0.0
COc1ccc(C)c2sc(NC(=O)C3CC3)nc12,73.7*,0.1,0.4,11.9,-3.3,-0.2
COc1ccc(CCNc2nc3ccccc3n3nnnc23)cc1OC,53.6*,3.7,-0.8,-0.1,6.4,3.7
O=C(CSc1nc2c([nH]c3ccccc32)c(=O)n1-c1ccccc1)NCC1CCCO1 (stereo unspecified),26.1,-0.8,-1.6,-22.8,-18.9,1.0
CCOc1ccc2[nH]c3c(N4CCN(C(=O)c5ccco5)CC4)ncnc3c2c1,23.9,.,-1.4,-2.6,17.4,-0.8
COc1nc(C)ccc1-c1noc(-c2cccs2)n1,14.4,.,4.3,21.5,61.7*,3.8
CCCOc1ccc(C2/C(=C(/O)c3ccccc3)C(=O)C(=O)N2CCCN(C)C)cc1OC (stereo unspecified),1.6,0.7,-4.5,.,.,-0.7
COc1ccc(NC(=O)CSc2nnc(-c3ccccc3)n2N)cc1,0.1,0.3,-1.9,-3.0,5.9,0.4
O=C(CCC1CCCCC1)NCc1ccccn1,2.3,-0.1,3.0,-9.4,-4.5,3.9
Cc1cccc(NC(=O)C2COc3ccccc3O2)n1 (stereo unspecified),-1.5,0.4,3.0,1.4,17.0,0.6
O=c1c2cc(Cl)ccc2nc(-c2ccc([N+](=O)[O-])cc2)n1O,-0.4,-0.2,-2.9,0.7,14.3,1.2
Cc1nnc(SCC(=O)Nc2ccccc2)c2ccccc12,-0.9,-1.0,0.3,33.3,51.7*,1.7
O=C(CSc1nc2ncc(Br)cc2[nH]1)Nc1ccc2c(c1)OCO2,50.1*,0.3,-1.2,.,.,-1.6
CC(C)(C)c1ccc(-c2noc(CCC(N)=O)n2)cc1,-3.4,-3.6,1.9,-28.5,-37.5,-16.8
CNc1ncnc2c1ncn2[C@H]1CN(Cc2ccc(-c3ccccc3)cc2)C[C@@H](CO)O1,.,.,.,.,.,-0.3
CN1CCCC1(C)C(=O)NCc1ccc(F)cc1Cl (stereo unspecified),.,.,.,.,.,-0.5
SMILES,AHR activator,DAX1 inh,HSP90 inh,HSF1 inhib,HSF1 activator,GAA850 FXN act
O=C(Nc1cnccn1)Nc1ccccc1F,60.6*,-0.2,-2.7,5.3,5.4,2.3
COCCOC(=O)N/C=C\c1nc2ccccc2c(=O)[nH]1,55.0*,-0.1,1.9,5.4,7.1,1.6
COc1cc([C@@H]2c3cc4c(cc3[C@H](O)[C@H]3COC(=O)[C@H]23)OCO4)cc(OC)c1OC,10.0,-0.3,2.9,-69.3*,-74.1,-2.8
O=C(NCc1cccs1)c1ccccc1[N+](=O)[O-],-0.3,0.4,-2.7,-69.6*,-76.4,-0.2
O=C(Nc1cc([N+](=O)[O-])ccc1C(=O)Nc1cccnc1)c1ccccc1,66.1*,0.0,0.5,0.1,-6.3,1.4
Cc1ccn(S(=O)(=O)c2ccc(N3CCCC3=O)cc2)n1,1.7,0.6,-2.9,11.9,9.3,-1.6
O=C(CNC(c1ccccc1)c1ccccc1)NCc1ccccc1Cl,-0.4,0.0,2.0,3.4,-2.6,2.0
CCCNC(=O)NC(=O)CSc1cccc(C(F)(F)F)c1,5.1,-0.2,-0.8,37.3,77.2*,1.8
O=Cc1c(-c2ccccc2)nc2ccccn12,89.0*,0.6,-1.1,4.0,10.5,3.1
CC(OC(=O)c1ccccc1)C(=O)NCc1ccco1 (stereo unspecified),1.1,1.0,.,.,.,3.8
c1ccc(Cn2c(NCc3ccccn3)nc3ccccc32)cc1,3.2,-0.6,-0.6,1.7,3.4,0.3
CCOc1cc(N2CCOCC2)c(OCC)cc1NC(=O)c1cc(-c2ccco2)nc2ccccc12,1.1,-2.3,0.9,-77.0*,-78.4,-8.8
N#Cc1ccccc1OCC(=O)NNC(=O)CNC(=O)c1ccc(Br)o1,4.2,-0.2,.,.,.,-0.1
C#CCSc1nnc(-c2cccc3ccccc23)o1,26.8,-0.2,-2.2,40.7,68.6*,1.7
O=[N+]([O-])c1cnn(-c2nc(-c3cccs3)cc(C(F)(F)F)n2)c1,3.0,4.7*,-0.8,-7.8,8.1,2.2
O=C(Nc1ccccn1)c1cc2ccccc2cc1O,68.3*,2.7,1.1,23.8,26.7,2.6
O=C(Cn1cnc(S(=O)(=O)N2CCCCC2)c1)N1CCN(c2ccc([N+](=O)[O-])cc2)CC1,-1.6,-0.7,-3.3,-6.6,14.6,-1.0
CCCCNC(=O)CSc1nc2ccccc2c(=O)n1Cc1ccc2c(c1)OCO2,-1.0,0.0,-1.2,-4.8,-5.1,1.9
NNC(=O)c1cn2ccccc2n1,2.5,-0.2,-1.9,0.8,12.9,3.5
COc1ccc(C(O)c2nc(-c3ccc4ccccc4c3)cs2)cc1 (stereo unspecified),.,.,.,.,.,2.9
CCCCn1c(NS(=O)(=O)c2ccccc2)c(S(=O)(=O)c2ccc(C)cc2)c2nc3ccccc3nc21,3.4,-3.5,16.2*,0.1,30.8,-5.0
CN1Cc2c(N3CCOCC3)nc3sc(C(=O)c4ccc(Br)cc4)c(N)c3c2CC1(C)C,-4.7,.,7.3,1.2,-21.7,2.7
FC(F)(F)c1ccc(-n2cnc3ccccc32)nc1,64.5*,1.1,-0.5,5.4,19.3,3.1
Cc1ccccc1-c1nnc(CS(=O)(=O)c2ccccc2)o1,7.3,1.4,13.3,76.1,127.1*,1.8
O=C(CC(=O)c1ccccc1)Nc1ccccc1,1.0,4.5*,.,14.9,18.3,2.9
CCc1noc(C)c1C(=O)OC(C)C(=O)Nc1ccc2c(c1)OCO2 (stereo unspecified),14.6,-0.1,.,.,.,0.5
COc1cc(C(=O)Nc2cccc3cccnc23)cc(OC)c1OC,11.8,-1.3,-1.0,-1.9,4.5,-0.6
